Results as given in PubChem BioAssay AID504339 (National Center for Advancing Translational Sciences (NCATS), 2011).
Screen size: about 390,000 compounds; about 17,000 (4.4%) were called active. Inconclusive results (about 8%) are left out. The call rests on the fitted dose curve; in most records, active means well fitted inhibition curve with a large enough effect; inconclusive means small, poorly fitted or top-dose-only effect; inactive means no such curve, though single readings can be large or run the other way. The entries come from a sample that favours actives as a whole. Where a call stands in place of a potency, no number is given.

Molecular target: Lysine-specific demethylase 4A (Homo sapiens) (UniProt O75164)
Sequence (O75164 whole entry, looked up, the tested form may be a part): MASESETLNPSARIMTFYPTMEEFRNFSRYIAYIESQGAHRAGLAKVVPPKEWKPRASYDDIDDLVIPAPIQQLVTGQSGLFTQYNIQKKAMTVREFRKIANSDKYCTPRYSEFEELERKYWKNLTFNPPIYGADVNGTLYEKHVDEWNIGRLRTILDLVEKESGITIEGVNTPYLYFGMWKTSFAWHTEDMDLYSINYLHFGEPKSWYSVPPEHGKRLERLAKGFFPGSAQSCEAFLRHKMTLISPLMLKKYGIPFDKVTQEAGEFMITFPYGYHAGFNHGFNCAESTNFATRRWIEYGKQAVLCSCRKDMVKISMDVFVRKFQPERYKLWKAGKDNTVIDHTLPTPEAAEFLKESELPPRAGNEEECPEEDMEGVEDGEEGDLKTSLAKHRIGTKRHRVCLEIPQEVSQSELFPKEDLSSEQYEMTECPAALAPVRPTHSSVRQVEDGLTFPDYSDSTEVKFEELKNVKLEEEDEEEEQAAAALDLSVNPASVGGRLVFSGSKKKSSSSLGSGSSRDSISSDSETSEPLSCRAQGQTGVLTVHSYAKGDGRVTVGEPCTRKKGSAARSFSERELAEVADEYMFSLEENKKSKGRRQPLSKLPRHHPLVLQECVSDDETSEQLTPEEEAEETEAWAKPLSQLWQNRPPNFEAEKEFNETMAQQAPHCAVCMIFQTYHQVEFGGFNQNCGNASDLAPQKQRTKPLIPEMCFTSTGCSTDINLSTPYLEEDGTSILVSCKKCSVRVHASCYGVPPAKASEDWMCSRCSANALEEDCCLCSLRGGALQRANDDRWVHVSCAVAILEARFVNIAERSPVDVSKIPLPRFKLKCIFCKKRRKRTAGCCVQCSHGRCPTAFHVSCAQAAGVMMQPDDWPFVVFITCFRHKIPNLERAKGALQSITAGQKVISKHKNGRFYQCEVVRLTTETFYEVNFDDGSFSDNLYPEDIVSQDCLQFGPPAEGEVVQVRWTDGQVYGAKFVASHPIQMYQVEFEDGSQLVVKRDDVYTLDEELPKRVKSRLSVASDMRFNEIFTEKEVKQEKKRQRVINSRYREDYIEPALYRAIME
Assay: qHTS Assay for Inhibitors of JMJD2A-Tudor Domain; further: nearly all actives have a fitted effect of over 50% in size
Details: AlphaScreen JMJD2A-Tudor / H3K4me3 peptide binding; series mostly up to 114 µM
Excerpt: JMJD2A is a jumonji-domain-containing lysine demethylase that uses Fe(II) together with 2-OG to effect oxidative demethylation of histones. Methylation is one of many […] modification that affect epigenetic transcription. […] It is proposed that the functions of JmjD2A binding to the histones, is to maintain marks after they are installed and to spread the modifications by […], establishing a self-propagating cycle for rapid methylation over a large area of chromatin. […] Thus, small molecule targeting of the JMJD2A-tudor domain interaction with its target methylhistone mark is expected to enable sophisticated experiments probing the fine regulatory pathways leading to selective demethylation of a given methyllysine locus based on the methylation state of adjacent histone marks. A quantitative high throughput AlphaScreen has been developed to identify small molecule inhibitors based on a protocol published by NCGC and SGC [4].
Although AlphaScreen has significant advantages with its utility in a variety of epigenetic target assays, the primary screening data provided in this deposition should be used with caution due to the prevalence of screening artifacts. The top compound concentration tested was high (>100uM) in this assay, which increases number of actives and potential artifacts. An AlphaScreen counterscreen is highly recommended to be run against any putative actives to eliminate non-specific artifacts. Alternatively, one can use other AlphaScreen assays in PubChem to filter out promiscuous hits.
[1] Lee, J. et al. Distinct binding modes specify the recognition of methylated histone H3K4 and H4K20 by JMJD2A-tudor. Nat Struct Mol Biol. 15(1); 109-11. 2008. PMID: 18084306
[2] Yasgar, et al. Compound Management for Quantitative High-Throughput Screening. JALA. 2008 Apr;13(2):79-89. PMID: 18496600
[3] Inglese, et al. Quantitative high-throughput screening: a titration-based approach that efficiently identifies biological activities in large chemical libraries. Proc Natl Acad Sci. 1;103(31):11473-8. 2006. PMID: 16864780
[4] Quinn et al. A homogeneous method for investigation of methyl-dependent protein-protein interactions in epigenetics. Nucleic Acids Res., 38(2):e11. 2010. PMID: […]
[5] Baell,Holloway. New substructure filters for removal of pan assay interference compounds (PAINS) from screening libraries and for their exclusion in bioassays. J Med Chem. 53(7):2719-40. 2010. PMID: 20131845
NIH Molecular Libraries Probe Production Network [MLPCN]
NIH Chemical Genomics Center [NCGC]
Structural Genomics Consortium (SGC)
To each well of a 1,536w plate, 2ul of JMJD2A-Tudor (final 100nM) and 1ul biotinylated histone peptide methylated at Lys4 [b-H3(1-18)K4me3] (final 50nM) were added in 1x PBS buffer, pH 7.4, containing 0.01% Tween-20, using a nanoliter dispenser. Formation of a protein-peptide complex proceeded at room temperature for 30 min. A Kalypsys pin-tool transferred 23nl of library compound solution in DMSO to each well. Following a 30 min incubation of the protein-peptide complex with compounds at room temperature, a mixture of 40 µg/mL each streptavidin-coated donor and nickel chelate acceptor AlphaScreen beads (final 10 µg/mL) was added in a 1ul dispense for a final volume of 4ul, followed by a brief centrifugation (1000 rpm, 1 min). Plates were incubated protected from the light for 20 min at room temperature. Microplates were then read on an EnVision multilabel plate reader using the 1,536 plate HTS AlphaScreen aperture (excitation time 80 ms, measurement time 240 ms).
Potency means the concentration at half of the fitted maximal effect.

SMILES	Potency
COc1ccc(C(C(=O)NC(C)(C)C)N(Cc2ccc(F)cc2)C(=O)CCC(=O)Nc2cc(C)on2)cc1 (stereo unspecified)	inactive
CCN(c1ccccc1)S(=O)(=O)c1ccc(NC(=O)C(C)(C)C)cc1	inactive
O=C(c1ccc(C(F)(F)F)cc1)N1CCC(c2nc(-c3ccc(S(=O)(=O)N4CCCC4)cc3)no2)CC1	inactive
COc1cc(/C=C2/C(=O)NN(c3cccc(Cl)c3)C2=O)cc(Br)c1O	44.7 µM (active)
CCN1/C(=C\c2ccc3ccccc3[n+]2CC)Sc2cc(C)ccc21	20 µM (active)
Cc1ccc(C)c2sc(NC(=O)c3ccc(S(=O)(=O)N4CCCC4)cc3)nc12	inactive
COc1ccccc1C(=O)N1CCN=C1SCc1cccnc1	inactive
CCCCCCn1nnc2sc(-c3ccccc3)cc2c1=O	inactive
CCOC(=O)N1CCN(C(=O)C2CCN(S(=O)(=O)c3cc(Cl)ccc3OCC)CC2)CC1	inactive
COC(=O)c1cc(NC(=O)c2cnc(SC)nc2-c2ccccc2)cc(C(=O)OC)c1	inactive
CCCCOC(=O)CSc1ncnc2sc3c(c12)CCC(C)C3 (stereo unspecified)	inactive
Clc1ccccc1CSc1nncn2c1cc1occc12	inactive
CN(C)CCCn1c(=O)n(Cc2ccccc2)c(=O)c2c3c(sc21)CCCCC3	inactive
Cc1ccc(C(=O)Nc2ccc(OCc3cc(=O)n4c(C)csc4n3)cc2)cc1	inactive
O=C1CC(c2ccccc2)=NN1c1ccc([N+](=O)[O-])cc1	39.8 µM (active)
COc1cccc(CNC(=O)Cn2ncn3c(cc4ccccc43)c2=O)c1	inactive
CC(Sc1nnc(COc2ccccc2)n1-c1ccccc1)C(=O)O (stereo unspecified)	inactive
Cc1ccc2c(c1)C1CN(C)CCC1N2S(=O)(=O)c1cccc(F)c1 (stereo unspecified)	inactive
O=C(NC1=NCCS1)[C@H](Cc1ccccc1)N1C(=O)c2ccccc2C1=O	inactive
COc1ccccc1N1CCN(/N=C/c2ccc(O)cc2O)CC1	inactive
CCn1c2ccccc2c2nnc(SCC(=O)O)nc21	inactive
Cc1ccc(-c2nn3c(=O)cc(CN4CCN(C(=O)Nc5cccc(C(F)(F)F)c5)CC4)nc3s2)cc1	inactive

SMILES	Potency
O=C1CC(c2ccccc2)CC2=C1C(c1ccco1)n1nc(C(F)(F)F)nc1N2 (stereo unspecified)	inactive
COc1ccccc1-c1cc(C(=O)N2CCCCC2)no1	inactive
CCN(CC)CCn1c2c(c(SCC(=O)Nc3nc4ccccc4s3)nc1=O)CCCC2	inactive
COc1cccc2c1cc1c(=O)n(CC(=O)N3CCN(c4cccc(Cl)c4)CC3)nc(C)n12	inactive
COc1ccc2c(c1)c(N1CCCC1=O)c(C(=O)Nc1ccc(OC)c(Cl)c1)n2C	inactive
Cc1ccc(NS(=O)(=O)c2cc3c(cc2Br)NC(=O)CO3)cc1C	inactive
O=C1C(F)N([S+](=O)([O-])c2ccc3c(c2)OCCO3)CCN1[S+](=O)([O-])c1c(F)cccc1F (stereo unspecified)	inactive
CCOC(=O)N1CCN(C(c2cccnc2)c2ccc3cccnc3c2O)CC1 (stereo unspecified)	17.8 µM (active)
CCOc1ccc(/C=C(/C#N)c2nnc(N3CCOCC3)n2-c2ccccc2)cc1OC	inactive
Cc1cccc(OCCCC(=O)Nc2sc3c(c2C(N)=O)CCC(C)C3)c1 (stereo unspecified)	inactive
CCC(C)Nc1oc(-c2ccc(COc3ccc(Cl)cc3)o2)nc1C#N (stereo unspecified)	inactive
CC(=O)Nc1nc(N(C)C)nc(N(C)C)n1	inactive
O=C(Nc1nc(-c2ccncc2)cs1)C1COc2ccccc2O1 (stereo unspecified)	50.1 µM (active)
COC(=O)c1ccccc1NC(=O)c1cc(-c2ccccc2O)no1	inactive
Cc1cccc(-c2nc(SCc3ccc(Br)cc3)n3[nH]c(=O)cc3n2)c1	inactive
Cc1ccc2nc(N3CCN(c4cccc(Cl)c4)CC3)c3nnnn3c2c1	inactive
COC(=O)c1ccc(NC(=O)CCc2c(C)nc3c(c(C)nn3-c3ccc(C)cc3)c2C)cc1	inactive
CCOc1ccc(-n2c(SCC(=O)NCc3ccccc3)nc3n[nH]c(C)c3c2=N)cc1	inactive
O=C(CN1CCSCC1)N/N=C/c1ccc(F)cc1F	10 µM (active)
COc1cccc(CN2CCc3nc(SCC(=O)Nc4ccccc4)[nH]c(=O)c3C2)c1	inactive
COc1ccc(S(=O)(=O)NCC(=O)NC2CC2)cc1OC	inactive
CC1CCN(S(=O)(=O)c2ccc3c(c2)N(CC(=O)NCCc2ccccc2)C(=O)CO3)CC1	inactive

SMILES	Potency
O=C(NC(=O)c1ccccc1)Nc1ccccc1O	inactive
CCn1c2ccccc2c2cc(NC(=O)CNC)ccc21	1 µM (active)
COc1cc(C(=O)NCCS(=O)(=O)N2CCN(c3ccccc3)CC2)cc(OC)c1OC	inactive
COc1ccc(OC)c(-c2csc(NC(=O)C3=NNC(=O)CC3)n2)c1	inactive
COc1ccc(CNc2nnnn2C)cc1	inactive
COc1cccc(NC(=O)Nc2ccc3c(c2)N(C)C(=O)c2ccccc2S3)c1	inactive
CC1(C)CC(N2CCN(C(c3ccccc3)c3ccccc3)CC2)=CC(=[N+]2CCCCC2)C1	25.1 µM (active)
COC(=O)c1cc(NC(=O)CCS(=O)(=O)c2cc(Br)cc3c2N(C(=O)C2CC2)CC3)cc(C(=O)OC)c1	inactive
CC1CCCN(CC(=O)Nc2cc(Cl)ccc2Oc2ccccc2)C1 (stereo unspecified)	inactive
COc1ccc(OC)c(-n2c(-c3ccn[nH]3)n[nH]c2=S)c1	50.1 µM (active)
C=CCO/N=C/C1=C(O)C(C(=O)OC)C(C)(C)CC1=O (stereo unspecified)	79.4 µM (active)
Cc1cccc(CNC(=O)c2cnc3sc(N4CCCCC4)nn3c2=O)c1	inactive
CCO/C=C1\C(=O)N(c2ccc(OCC)cc2)C(=O)c2ccccc21	inactive
CC(O)CNCCOc1cccc(Oc2ccccc2)c1 (stereo unspecified)	3.55 µM (active)
Clc1ccc(CSc2nncn3c2cc2occc23)cc1	39.8 µM (active)
CCc1ccc2oc(-c3ccc(NC(=O)c4cc5ccccc5o4)cc3)nc2c1	inactive
CCN(CC)c1nc(C#N)nc(OC)n1	inactive
O=C(Nc1ccc(S(=O)(=O)N2CCC(c3nc4ccccc4s3)CC2)cc1)c1ccccc1F	inactive
CCOc1ccc(C2C(=O)N(C3CCCCC3)CC(=O)N2CCC2=CCCCC2)cc1OC (stereo unspecified)	inactive
CCC(=O)N1N=C(c2ccc(OC)cc2)CC1c1cn(-c2ccccc2)nc1-c1cccs1 (stereo unspecified)	inactive
COc1ccc(Cc2nnc(NC(=O)Cc3cccs3)s2)cc1	28.2 µM (active)
CCS(=O)(=O)N1CCc2cc(C(=O)N3CCN(c4ccccc4OC)CC3)ccc21	inactive
